# Assay results: PubChem BioAssay (NCATS)
# Values joined by “and” are separate entries in the source; they are usually repeats but may differ in a detail not shown here. Identical values can stand only once. Inconclusive results are not listed. A call without a number means that no potency is given here. Active and inactive are the calls of the source. Unless noted, the call rests on the fitted dose curve.
# Tests used:
# [1] = target: Vitamin D3 receptor (Homo sapiens) (UniProt P11473); experiment: qHTS assay for small molecule agonists of vitamin D receptor signaling (AID 588543)
# Sequence of Vitamin D3 receptor (Homo sapiens) (P11473 whole entry, looked up): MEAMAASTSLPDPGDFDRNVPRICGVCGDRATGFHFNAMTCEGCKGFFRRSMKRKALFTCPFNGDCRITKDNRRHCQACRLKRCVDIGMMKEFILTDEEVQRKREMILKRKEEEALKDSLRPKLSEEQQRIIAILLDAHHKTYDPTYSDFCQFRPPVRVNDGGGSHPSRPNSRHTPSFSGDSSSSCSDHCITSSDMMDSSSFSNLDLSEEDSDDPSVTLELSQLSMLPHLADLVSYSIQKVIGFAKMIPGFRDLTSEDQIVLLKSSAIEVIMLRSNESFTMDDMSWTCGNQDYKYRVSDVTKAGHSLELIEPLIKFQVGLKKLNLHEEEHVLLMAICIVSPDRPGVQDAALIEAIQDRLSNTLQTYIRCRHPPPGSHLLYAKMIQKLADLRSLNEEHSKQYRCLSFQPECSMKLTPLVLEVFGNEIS
# Outline: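 VDR-UAS-bla HEK293T cells, 2000/well, 2% charcoal-stripped FBS; compound titration 16 h at 37 C; CCF4 beta-lactamase ratio read. Normalized to 50 nM 1-alpha,25-dihydroxyvitamin D3 (100%) and DMSO; Hill fit gives EC50, efficacy.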
# [2] = qHTS assay for small molecule agonists of retinoid X receptor alpha signaling (AID 588544); conditions: HEK293T RXRa-UAS-bla, beta-lactamase reporter, 18 h; 530 nm emission
# [3] = target: Retinoic acid receptor RXR-alpha (Homo sapiens) (UniProt P19793); experiment: as above
# Sequence of Retinoic acid receptor RXR-alpha (Homo sapiens) (P19793 whole entry, looked up): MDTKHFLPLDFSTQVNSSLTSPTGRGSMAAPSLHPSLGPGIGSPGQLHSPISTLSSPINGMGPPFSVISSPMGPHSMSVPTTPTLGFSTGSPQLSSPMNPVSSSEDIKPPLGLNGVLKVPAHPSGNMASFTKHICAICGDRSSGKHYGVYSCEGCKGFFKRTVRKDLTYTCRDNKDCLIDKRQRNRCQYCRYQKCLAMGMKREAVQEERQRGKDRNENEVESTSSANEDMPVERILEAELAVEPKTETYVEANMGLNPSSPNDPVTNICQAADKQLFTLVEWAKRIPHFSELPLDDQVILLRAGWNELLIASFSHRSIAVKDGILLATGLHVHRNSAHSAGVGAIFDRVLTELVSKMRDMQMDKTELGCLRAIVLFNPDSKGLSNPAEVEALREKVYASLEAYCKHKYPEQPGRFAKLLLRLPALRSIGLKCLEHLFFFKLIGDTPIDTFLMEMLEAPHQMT
# [4] = target: Thyroid hormone receptor beta (Homo sapiens) (UniProt P10828); experiment: qHTS assay for small molecule agonists of thyroid hormone receptor beta signaling (AID 588545)
# Sequence of Thyroid hormone receptor beta (Homo sapiens) (P10828 whole entry, looked up): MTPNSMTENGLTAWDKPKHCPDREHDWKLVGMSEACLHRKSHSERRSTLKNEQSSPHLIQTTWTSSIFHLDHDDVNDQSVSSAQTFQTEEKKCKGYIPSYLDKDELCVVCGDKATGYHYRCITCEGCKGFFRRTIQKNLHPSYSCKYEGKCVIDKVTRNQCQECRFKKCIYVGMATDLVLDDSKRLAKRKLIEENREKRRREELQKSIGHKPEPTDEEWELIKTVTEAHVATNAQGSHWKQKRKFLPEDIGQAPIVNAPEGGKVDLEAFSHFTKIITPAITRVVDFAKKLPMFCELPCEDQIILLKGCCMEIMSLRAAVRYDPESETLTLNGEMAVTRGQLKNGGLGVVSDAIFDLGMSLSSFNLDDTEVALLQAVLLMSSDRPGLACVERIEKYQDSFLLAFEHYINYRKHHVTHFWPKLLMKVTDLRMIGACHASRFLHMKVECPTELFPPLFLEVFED
# Outline: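 Efficacy and EC50 values derive from Hill fits of qHTS titration data, normalized to 10 nM T3 and DMSO-only wells. HEK 293 reporter cells were stimulated for 18 hrs at 37 C, with beta-lactamase activity measured by CCF4 fluorescence.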
# [5] = qHTS assay for small molecule antagonists of retinoid X receptor alpha signaling (AID 588546; active means well fitted inhibition curve with a large enough effect in the signal ratio, with a control signal flat, not every such curve was filed as active; the % refers to the signal ratio;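 further: cells stimulated with 9-cis-retinoic acid as agonist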); conditions: HEK293T RXRa-UAS-bla, beta-lactamase ratio, antagonist mode; measured here: W530 green channel, cytotoxicity proxy
# Outline: (§1)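 Beta-lactamase reporter inhibition, read as CCF4 fluorescence ratio (ex 405, em 460/530 nm) after 2 h at RT. HEK293T UAS-bla cells, 2500/well, were stimulated with 9-cis-RA at 500 or 100 nM final alongside test compound for 18 h at 37 C.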
# [6] = target: Retinoic acid receptor RXR-alpha (Homo sapiens) (UniProt P19793); experiment: as above; conditions: HEK293T RXRa-UAS-bla, beta-lactamase ratio, antagonist mode
# Outline: as §1
# [7] = target: Thyroid hormone receptor beta (Homo sapiens) (UniProt P10828); experiment: qHTS assay for small molecule antagonists of thyroid hormone receptor beta signaling (AID 588547; active means well fitted inhibition curve with a large enough effect in the signal ratio, with a control signal flat, not every such curve was filed as active; the % refers to the signal ratio;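 further: cells stimulated with 0.4 nM T3 agonist during compound exposure; series mostly up to about 77 µM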); conditions: TR-UAS-bla HEK293, beta-lactamase ratio, antagonist mode, 18 h
# Outline: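 Inhibition of T3-driven (0.4nM final) beta-lactamase reporter activity was measured over 0.59 nM to 92 uM compound after 18 h at 37 C. The cells were GripTite HEK293 TR-UAS-bla in charcoal/dextran-stripped serum, with CCF4 ratio read-out and IC50 from Hill fits.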
# [8] = target: Voltage-gated inwardly rectifying potassium channel KCNH2 (Homo sapiens) (UniProt Q12809); experiment: qHTS Assay for Small Molecule Inhibitors of the Human hERG Channel Activity (AID 588834; active means well fitted inhibition curve with a large enough effect;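 further: lower thallium flux fluorescence means stronger hERG block; nearly all actives have a fitted effect of over 50% in size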; further: potency means the concentration at half of the fitted maximal effect)
# Sequence of Voltage-gated inwardly rectifying potassium channel KCNH2 (Homo sapiens) (Q12809 whole entry, looked up): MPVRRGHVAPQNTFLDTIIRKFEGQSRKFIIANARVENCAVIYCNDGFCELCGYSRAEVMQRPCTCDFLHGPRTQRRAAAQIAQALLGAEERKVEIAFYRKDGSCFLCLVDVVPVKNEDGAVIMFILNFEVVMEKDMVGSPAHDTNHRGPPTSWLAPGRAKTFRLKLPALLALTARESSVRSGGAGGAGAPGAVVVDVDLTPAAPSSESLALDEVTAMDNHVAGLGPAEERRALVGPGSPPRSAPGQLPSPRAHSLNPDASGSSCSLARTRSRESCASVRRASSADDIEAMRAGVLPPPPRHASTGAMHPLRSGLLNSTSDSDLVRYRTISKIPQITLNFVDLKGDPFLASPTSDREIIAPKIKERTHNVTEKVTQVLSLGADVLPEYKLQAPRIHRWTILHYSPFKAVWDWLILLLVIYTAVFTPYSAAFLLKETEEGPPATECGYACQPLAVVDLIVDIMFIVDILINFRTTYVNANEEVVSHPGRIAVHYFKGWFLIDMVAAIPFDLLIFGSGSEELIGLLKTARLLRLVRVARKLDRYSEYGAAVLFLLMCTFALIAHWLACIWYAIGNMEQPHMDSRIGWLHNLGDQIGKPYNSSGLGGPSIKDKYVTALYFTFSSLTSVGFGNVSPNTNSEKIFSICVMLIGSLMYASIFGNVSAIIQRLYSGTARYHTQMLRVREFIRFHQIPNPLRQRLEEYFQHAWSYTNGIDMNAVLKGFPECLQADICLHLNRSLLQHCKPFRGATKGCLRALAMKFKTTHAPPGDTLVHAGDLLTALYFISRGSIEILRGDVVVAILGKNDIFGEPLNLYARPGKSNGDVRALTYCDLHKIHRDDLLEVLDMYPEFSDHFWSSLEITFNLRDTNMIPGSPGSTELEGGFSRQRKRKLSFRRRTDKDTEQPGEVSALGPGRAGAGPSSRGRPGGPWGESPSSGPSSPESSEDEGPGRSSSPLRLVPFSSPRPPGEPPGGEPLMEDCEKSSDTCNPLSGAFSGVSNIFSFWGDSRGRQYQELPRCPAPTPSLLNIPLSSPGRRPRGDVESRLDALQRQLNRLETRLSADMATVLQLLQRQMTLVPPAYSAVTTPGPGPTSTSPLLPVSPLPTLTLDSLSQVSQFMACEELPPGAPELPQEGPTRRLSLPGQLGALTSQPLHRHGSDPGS
# Outline: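 Thallium serves as surrogate for K+ influx through BacMam-delivered hERG in U2OS cells. Compounds are added for about 10 minutes after dye loading; stimulation buffer then starts flux, monitored kinetically on FDSS.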
# [9] = target: Luciferin 4-monooxygenase (Photinus pyralis) (UniProt P08659); experiment: Biochemical firefly luciferase enzyme assay for NPC (AID 624030; active means well fitted inhibition curve with a large enough effect;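 further: purified P. pyralis luciferase at 10 nM with luciferin and ATP substrate; series mostly up to about 59 µM; nearly all actives have a fitted effect of over 70% in size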)
# Sequence of Luciferin 4-monooxygenase (Photinus pyralis) (P08659 whole entry, looked up): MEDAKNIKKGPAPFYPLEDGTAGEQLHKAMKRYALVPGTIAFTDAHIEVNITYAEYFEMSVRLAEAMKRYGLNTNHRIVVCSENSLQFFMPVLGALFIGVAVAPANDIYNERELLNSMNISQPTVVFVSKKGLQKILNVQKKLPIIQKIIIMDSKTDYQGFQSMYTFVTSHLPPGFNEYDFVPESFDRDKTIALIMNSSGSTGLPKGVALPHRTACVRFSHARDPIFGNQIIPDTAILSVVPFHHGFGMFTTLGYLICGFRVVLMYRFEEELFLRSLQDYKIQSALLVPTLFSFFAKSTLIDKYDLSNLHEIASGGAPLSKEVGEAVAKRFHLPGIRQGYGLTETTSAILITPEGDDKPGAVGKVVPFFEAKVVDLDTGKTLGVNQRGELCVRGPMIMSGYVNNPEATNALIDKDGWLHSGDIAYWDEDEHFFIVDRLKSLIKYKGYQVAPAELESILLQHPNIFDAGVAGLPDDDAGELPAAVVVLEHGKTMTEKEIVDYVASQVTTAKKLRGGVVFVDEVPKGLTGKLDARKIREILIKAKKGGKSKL
# Outline: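 Direct inhibition of firefly luciferase enzyme (10 nM final, 50 mM Tris Acetate) assessed by luminescence within 5 minutes. Percent activity scaled between DMSO and PTC124 positive control, with concentration-effect curves classified by fit quality and response.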
Structure (SMILES),outcome [1],max response [2],outcome [3],outcome [4],max response [5],max response [6],activity change % (negative = inhibition) [7],Potency [8],Potency [9]
CCCOC(=O)c1ccc(O)cc1,inactive,-11.1% and -2.66% and -11%,inactive,inactive,-12% and 3.27% and -2.1%,-6.42% (inactive) and -2.27% (inactive) and -9.81% (inactive),-17.9% (inactive) and -8.82% (inactive) and 6.79% (inactive),inactive,inactive
O=C(O)c1cc(O)c(O)c(O)c1,inactive,4.26%,inactive,inactive,3.69%,-2.74% (inactive),-16.5% (inactive),inactive,inactive
CN(C)c1ccc(N=NS(=O)(=O)O)cc1,inactive,-5.77%,inactive,inactive,-9.95% and 2.36%,-16.5% (inactive) and -8.55% (inactive),-11.7% (inactive),inactive,
CCCCCCCCCCCCCCCCCC(=O)OC(CC(=O)O)C[N+](C)(C)C (stereo not drawn),,,,,,,,inactive,
Nc1ccc(O)c([N+](=O)[O-])c1,inactive,-11.3%,inactive,inactive,-7.08% and 0.284%,32% (inactive) and 10.1% (inactive),3.22% (inactive) and -23.9% (inactive),inactive,
CN(C)CCC(c1ccc(Cl)cc1)c1ccccn1 (stereo not drawn),,8.67%,inactive,inactive,-0.244%,-3.52% (inactive),-21.7% (inactive),,inactive
Nc1nc2ccc([N+](=O)[O-])cc2s1,inactive,,,,0.666%,16.9% (inactive),-2.47% (inactive),inactive,
c1ccc2sc(SSc3nc4ccccc4s3)nc2c1,inactive,3.36% and -4.21%,inactive,inactive,-0.16% and -14.1%,0.434% (inactive) and -6.61% (inactive),20.1% (inactive) and 3.58% (inactive),inactive,inactive
Nc1ccc([N+](=O)[O-])cc1O,inactive,5.77%,inactive,inactive,3.08% and -8.59%,-3.43% (inactive) and -7.43% (inactive),10% (inactive) and 1.31% (inactive),inactive,inactive
c1cnc2c(c1)ccc1cccnc12,inactive,,,,,,-10.3% (inactive),inactive,
O=C(c1cc(O)c(O)c([N+](=O)[O-])c1)c1ccccc1F,,,,,,,,inactive,
O=C(O)[C@H](O)[C@@H](O)[C@H](O)[C@H](O)CO,inactive,-12.4%,inactive,inactive,-7.65%,4.17% (inactive),19.6% (inactive),inactive,inactive
C#C[C@]1(O)CC[C@H]2[C@@H]3CCc4cc(O)ccc4[C@H]3CC[C@@]21C,,,,inactive,,,-23% (inactive),inactive,
O=C(OCc1ccccc1)c1ccccc1,inactive,2.86%,inactive,inactive,-18.5%,-1.47% (inactive),12.6% (inactive),inactive,
Ic1ccc(N2CCN(Cc3c[nH]c4ncccc34)CC2)cc1,,,,,,,,1120 nM (active),
CCCCCCCCCCCCCCCC(=O)OC(C)C,inactive,0.385%,inactive,inactive,-10.7%,8.58% (inactive),-1.02% (inactive),inactive,inactive
O=C(Nc1ccccc1)c1cc([N+](=O)[O-])ccc1Cl,,,,inactive,-9.1%,-13.8% (inactive),9.48% (inactive),inactive,
S=c1[nH]c2ccccc2s1,inactive,-3.92%,inactive,inactive,0.276% and 7.73%,18% (inactive) and -15.5% (inactive),-9.82% (inactive) and 10.5% (inactive),inactive,
Nc1ccc(O)c(C(=O)O)c1,inactive,-5.65% and -3.05%,inactive,,7.86% and -11.8%,19.2% (inactive) and -15.8% (inactive),,inactive,
